High-throughput results (PubChem BioAssay)
TDP1 block – blocks human tyrosyl-DNA phosphodiesterase 1; recombinant TDP1, AlphaScreen DNA substrate cleavage; Potency, µM (top dose mostly 130 µM), for inactives: at the highest dose activity change, negative = inhibition, usual class: inhibitors; 0.28% of 350,000 active; AID 485290; also: potency is read from the fitted curve at half-maximal effect; nearly all actives have a fitted effect of over 40% in size
Target sequence (Q9NUW8 whole entry, looked up): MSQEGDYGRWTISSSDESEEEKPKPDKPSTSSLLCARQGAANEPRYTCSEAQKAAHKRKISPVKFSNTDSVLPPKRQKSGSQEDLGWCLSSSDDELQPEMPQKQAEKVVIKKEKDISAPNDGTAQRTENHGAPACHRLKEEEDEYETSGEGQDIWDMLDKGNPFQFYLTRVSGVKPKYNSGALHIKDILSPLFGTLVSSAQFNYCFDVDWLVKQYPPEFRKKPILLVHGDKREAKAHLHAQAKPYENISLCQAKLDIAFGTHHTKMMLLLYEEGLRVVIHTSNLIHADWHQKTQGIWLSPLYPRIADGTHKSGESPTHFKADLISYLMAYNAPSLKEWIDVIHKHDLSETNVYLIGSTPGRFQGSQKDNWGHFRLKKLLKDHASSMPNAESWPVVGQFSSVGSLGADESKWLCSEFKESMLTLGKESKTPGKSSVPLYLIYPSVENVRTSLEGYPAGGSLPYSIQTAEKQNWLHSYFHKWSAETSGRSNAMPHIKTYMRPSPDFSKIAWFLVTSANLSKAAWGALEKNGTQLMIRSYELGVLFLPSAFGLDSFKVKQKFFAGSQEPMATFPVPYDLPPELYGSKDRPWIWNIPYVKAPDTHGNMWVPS
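Enzyme-compound mixtures sat 15 min at room temperature, followed by a 5 min reaction with 15 nM final substrate and 10 min with AlphaScreen beads. Recombinant human Tdp1 was used at 1 nM final.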
Giardia killer – Giardia lamblia killing; 0.15% of 340,000 active; AID 540267; activity change, % at 7.66 µM, hits read low; Giardia lamblia trophozoite viability; in the data active = activity change below about -80%; inconclusive = between about -30% and that limit;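 also: parasites exposed to compound for two days anaerobically before the ATP read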
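Media and compound were dispensed first, then trophozoites at 100 cells/well; plates sat 48 hrs at 37 deg C without oxygen before ATP luminescence reagent was added and read after 15-30 min at room temperature.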
ELG1 DNA repair – ELG1-dependent DNA repair inhibition; 2.3% of 330,000 active; HEK293T ELG1-luciferase reporter, luminescence, 16 h; DNA damage induced by 5-fluorouridine; Potency, µM (highest dose often 46.1 µM), inactives show at the top dose activity change, negative = inhibition, hits mostly inhibitors; also: potency is read from the fitted curve at half-maximal effect; nearly all actives have a fitted effect of over 55% in size
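5-Fluorouridine DNA damage + compound/DMSO, 2,000 cells/well, 16 h, 37 °C/5% CO2. ONE-Glo, 30 min RT, luminescence. Readout = decrease in reporter signal.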
TDP1 cell noCPT – qHTS for Inhibitors of human tyrosyl-DNA phosphodiesterase 1 (TDP1): qHTS in cells in absence of CPT; DT40 Tdp1-/- hTDP1 cells, no CPT, ATP luminescence, 48 h; AID 686978, 2013; 15% of 420,000 active; Potency, µM (titrated, usually from 46.2 µM), inactives show top-dose activity change, negative = growth inhibition, most hits filed as inhibitors; also: potency is read from the fitted curve at half-maximal effect; nearly all actives have a fitted effect of over 55% in size
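Readout: luminescence from CellTiter-Glo after 30 min in the dark at RT. Cells: DT40 Tdp1-/- with stable hTDP1, 400/well. Exposure: compounds alone, ≥48 hr, 37 °C.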
IL1B secr inh – inflammasome signaling inhibition, IL-1 beta readout; THP-1 LPS/ATP IL-1B secretion, AlphaLISA, 16 h; hits give low values; activity change, % at 57.5 µM; 4.7% of 360,000 active; in the data active = activity change below about -50%; inconclusive = mostly about -30% to -49%
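Secreted IL-1B measured by AlphaLISA bead assay after 16 h compound exposure of THP-1 cells; compounds (final up to 57.5 uM) added 1 h before LPS (250 ng/mL) and ATP (1.25 mM) stimulation; lower signal means less secretion.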
TDP1 cell CPT – DT40-hTDP1 cell growth loss with CPT; Potency, µM (series often up to 46.2 µM), without a hit: at the highest dose activity change, negative = growth inhibition, actives largely listed as inhibitors; 12% of 420,000 active; chicken DT40 Tdp1-/-;hTDP1 cells + 20 nM CPT, ATP luminescence, 48 h; also: potency is read from the fitted curve at half-maximal effect; nearly all actives have a fitted effect of over 55% in size
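Chicken DT40 Tdp1-/- cells stably complemented with human TDP1 were seeded at 400 cells/well in medium containing 20 nM camptothecin, exposed to pin-transferred compounds, and grown at 37 °C for at least 48 hr. Viability was read as ATP luminescence.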
* = called active by the depositor; ? = inconclusive; nt = no result given; ! = a repeat was not active; [ ] = remark or other dose. Hits are enriched below; roughly 19% of the tested compounds scored in any of these assays. Unless noted, calls follow the shape of the dose curve; as a rule, active = well fitted curve in the direction sought with a large enough effect; inconclusive = small, poorly fitted or top-dose-only effect, or another doubt; inactive = no such curve, though single readings can be large; an effect the other way counts as inactive or inconclusive. % is scaled to controls: 0 for no effect and ±100 for the full control effect.

SMILES	TDP1 block	Giardia killer	ELG1 DNA repair	TDP1 cell noCPT	IL1B secr inh	TDP1 cell CPT
CCOC(=O)C1=NNC2(c3ccc(Cl)cc3)C(=O)N(c3ccc(C)cc3)C(=O)C12 (stereo not given)	2%	-2	15%	1%	29	-22%
CC(=O)Oc1ccc2ccccc2c1C(NC(=O)C(C)C)c1cccc([N+](=O)[O-])c1 (stereo not given)	8%	-13	?	?	-74*	?
Cc1cc(CN2CCCC(N3CCc4ccccc4C3)C2)cc(C)c1O (stereo not given)	nt	-7	1%	?	-9	13µM*
CC(C)=CCC/C(C)=C/CC/C(C)=C/CC/C(C)=C/CC1=C(C)C(=O)c2ccccc2C1=O	6%	1	?	24µM*	0	27µM*!
CCCOc1ccc(C(=O)Nc2ccc(NC(=O)c3ccccc3)c(Br)c2)cc1	0%[12.3 µM]	nt	nt	-71%	nt	15µM*
COc1ccc(-c2nnc(SCC(=O)Nc3cccc(F)c3)s2)cc1	1%	nt	nt	-8%	nt	-16%
O=C(CN(Cc1ccc(F)cc1)C(=O)c1csnn1)NC1CCCC1	8%	-5	4%	-9%	-3	-17%
Nc1c(Cl)cc(C2=NCCn3nc4cc(C(F)(F)F)ccc4c32)cc1Cl	4%	3	?	21µM*	?	21µM*
COc1ccc(-c2nc3cc(NC(=O)Cc4ccc(Cl)cc4)ccc3o2)cc1OC	-8%[12.3 µM]	nt	nt	13µM*	nt	16µM*
Cc1ccc(C)c(S(=O)(=O)NCCN2CCOCC2)c1	nt	10	4%	5%	-7	-1%
COc1ccc(-c2cn(-c3ccc(Br)cc3)c3[n+]2CCS3)cc1	3%	-10	-18%	6.5µM*	-76*	8.2µM*
O=C(Nc1cccc(C(F)(F)F)c1)C1CCN(S(=O)(=O)c2cccc3nsnc23)CC1	9%	nt	nt	23µM*	nt	23µM*
O=C(NCC1CCN(Cc2cccc(Cl)c2)CC1)C1CCCN(c2ncnc3c2nc2n3CCCCC2)C1 (stereo not given)	2%	6	?	?	?	26µM*
Cc1ccc(NC(=O)N2N=C(c3ccc(F)cc3)CC2c2ccc(F)cc2)cc1 (stereo not given)	-3%	7	?	-3%	-4	-24%
CCOC(=O)c1ccccc1NC(=O)COC(=O)CCC(=O)c1ccccc1	-2%	0	-3%	4%	2	11%
COc1ccc(N2CCN(S(=O)(=O)CCNC(=O)c3c(F)cccc3Cl)CC2)cc1	7%	nt	nt	-22%	nt	-2%
CC(C)CNC(=S)N(CCCO)Cc1cc2cc3c(cc2[nH]c1=O)OCO3	nt	36	?	-20%	-6	?
COc1ccc(Nc2ccc(S(=O)(=O)N3CCCCC3)cc2[N+](=O)[O-])cc1	8%	-9	-14%	16µM*	-27	?
CC(=O)Nc1cc(-c2ccc(N)cc2)cn2c(-c3cccc(C(F)(F)F)c3)cnc12	nt	nt	nt	16µM*	-10	16µM*
CC(C)CN1C(=O)c2ccc(C(=O)Nc3ccc(O)cc3C(=O)O)cc2C1=O	nt	-4	21%	-4%	25	8%
COc1ccc(N2CCN(C(=O)c3cccn4c(=O)c5ccc(Cl)cc5nc34)CC2)cc1	4%	nt	nt	-10%	nt	-11%
CCCC(=O)Nc1cc(-c2nnc3c4ccccc4c(C)nn23)ccc1C	0%	nt	nt	11%	nt	3%
O=C(N/N=C/C=C/c1ccccc1)c1n[nH]c2c1CCC2	6%	-3	?	0.82µM*	68	1.6µM*
CC(=O)Nc1ccc(S(=O)(=O)N2CCC(N3CCCC3)CC2)cc1	3%	-26	-1%	-16%	-6	-17%
Cc1cccc(-c2ccc3ncnc(NCc4cccnc4)c3c2)c1	2%	3	0%	nt	nt	nt
SMILES	TDP1 block	Giardia killer	ELG1 DNA repair	TDP1 cell noCPT	IL1B secr inh	TDP1 cell CPT
COc1ccc(C2=C(C)C(N3CCN(c4ccc(OC)cc4)CC3)=NS2(=O)=O)cc1	0%	nt	nt	-6%	nt	-4%
COc1cc2ccccc2cc1C(=O)OCC(=O)Nc1ccc(Br)cc1	nt	nt	nt	?	nt	7.9µM*
COc1ccc(NC(=O)c2n[nH]c(=O)c3ccccc23)cc1S(=O)(=O)N1CCCCC1	1%	23	23µM*	?	-10	?
CC(=O)N1c2ccc(S(=O)(=O)NCCC(=O)Nc3ccc(OC(F)(F)F)cc3)cc2CC1C (stereo not given)	1%	48	?	?	21	18µM*
O=C(C1CCCN(S(=O)(=O)c2cccc3nonc23)C1)N1CCN(c2ccccc2)CC1 (stereo not given)	7%	-12	?	22µM*	-51*	?
Cc1ccc(C2CCN(C(=S)Nc3cccc(C)c3)C2)cc1 (stereo not given)	3%	23	16%	18µM*	10	?
Cc1ccc(NC(=O)COc2ccccc2C(=O)NCc2ccccc2)cc1	-13%[56.1 µM]	-7	?	?	?	?
CCOC(=O)Cc1csc(N/N=C\c2ccc(N(C)C)cc2)n1	nt	-2	?	-23%	-10	-15%
CC1=C(C(=O)NCc2cccc(F)c2)C2(CCCCC2)OC1=O	0%	nt	nt	-14%	nt	-25%
COc1ccc(C2CC(c3ccccc3)=NN2C(=O)CSc2ncn[nH]2)cc1 (stereo not given)	4%	11	?	-15%	-71*	?
COC(=O)c1ccccc1NC(=O)CCCn1c(=O)c2cccn2c2cccnc21	5%	nt	nt	-21%	nt	-19%
CN(C)C(=O)c1ccc(-c2cncnc2NCc2cccs2)cc1	28µM*	nt	nt	-16%	nt	-3%
CN(C)c1ccc(C=O)cc1	nt	nt	nt	10%	nt	-8%
COc1cccc(CN(C)C(=O)C2CCN(S(=O)(=O)c3cccs3)CC2)c1OC	-2%[56.1 µM]	-10	?	?	-11	-22%
NNC(=O)CCCCCCCCCCOCCCCO	8%	8	?	13µM*	16	-21%
O=C(Nc1ccccc1Cl)c1cc2ccccc2o/c1=N\O	nt	5	?	10µM*	4	?
Cc1csc(N/N=C/c2ccccc2F)n1	nt	-24	?	-10%	42	?
Cn1c(CCNS(=O)(=O)c2ccccc2)nnc1SCc1cccnc1	2%	-18	-5%	1%	18	13%
Cc1cccc2nc(-c3cccnc3)c(Nc3ccc(C(C)C)cc3)n12	0%	nt	nt	16µM*	nt	?
